Values without a mark were called inactive. Activity calls are given as the source filed them. Calls follow the shape of the dose curve; as a rule, active = well fitted curve in the direction sought with a large enough effect in the repeat runs; inconclusive = weak or mixed curves; inactive = flat fitted curve, though single readings scatter.
Experiment: qHTS assay to test for compound auto fluorescence at 535 nm (green) in HEK293 cells (AID 720680)
Details: green autofluorescence 485/535 nm; series mostly up to 91.3 µM; fluorescence, % of fluorescein: at the top concentration
Description: U.S. Tox21 Program National Center for Advancing Translational Sciences [NCATS] NIH Chemical Genomics Center [NCGC] U.S. Environmental Protection Agency [EPA] National Institutes of Environmental Health Sciences [NIEHS] National Toxicology Program [NTP] U.S. Food and Drug Administration [FDA] Tox21 Assay Overview: Compound auto fluorescence often interferes with screening of the compound library against various biological targets and signaling pathways. Some of these compounds may have fluorophoric properties. Such properties may interfere with the assay outputs resulting in false positives and/or negatives. To decrease such complications and ensure the compound activities are relevant in terms of biological response, the Tox21 10K compound library was screened for auto fluorescence. From the fluorophores used as reporter signals in our screening assays, the auto fluorescence equivalencies of compounds against three fluorophores have been evaluated: Triamterene, Fluorescein and Rose Bengal sodium for blue, green and red fluorescence, respectively. The fluorescence intensities were measured using Excitation/Emission wavelengths at 405/460nm, 485/535nm and 540/590nm for blue, green and red labels, respectively. This assay includes the green fluorescence data.
Tox21 Assay Protocol Summary: 2,000 HEK293 cells in 5 uL of culture medium containing 10% dialyzed FBS per well were dispensed into black wall/clear bottom 1536-well plates using a Multidrop Combi Dispenser (Thermo Scientific). The assay plates were incubated for 4-5 hr at 37C to allow cell attachment to the well bottom, followed by the transfer of 23 nL compound or DMSO vehicle by a pintool work station (Kalypsys, San Diego, CA). After the assay plates were incubated overnight at 37C and 5% CO2, fluorescence intensities in the assay plates were measured by an Envision (PerkinElmer, Shelton, CT) plate reader using three labels for measuring blue, green and red fluorescence at […] 460, 535 and 590nm respectively.
With `C1CCCNCC1` the outcome was “inactive”.
For `Cc1ccccc1C=O`, the outcome was “inactive”.
In the case of `CCCOCC(C)O` (stereo not given), the outcome is reported as “inactive”.
For `C[Si](C)(C)N[Si](C)(C)C`, the outcome was “inactive”.
In the case of `Cc1ccc(C(C)C)cc1`, the outcome is reported as “inactive”.
With `COCN(COC)c1nc(N(COC)COC)nc(N(COC)COC)n1` the outcome was “inactive”.
With `O=C1CCCCCCCCCCC1` the outcome was “inactive”.
For `CN1Cc2c(N)cccc2C(c2ccccc2)C1` (stereo not given), the outcome was “inactive”.
For `CN=C(NC#N)NCCSCc1nc[nH]c1C`, the outcome was “inactive”.
In the case of `CC/C(C)=N/O`, the outcome is reported as “inactive”.
For `COc1ccc(N)c(OC)c1`, the outcome was “inactive”.
For `OC[C@H]1O[C@@H](Oc2ccc(O)cc2)[C@H](O)[C@@H](O)[C@@H]1O`, the outcome was “inactive”.
For `CCCCCNCCCCC`, the outcome was “inactive”.
With `CCCCC(=O)O` the outcome was “inactive”.
For `O=[N+]([O-])c1ccccc1C(F)(F)F`, the outcome was “inactive”.
In the case of `CC(O)CNCC(C)O` (stereo not given), the outcome is reported as “inactive”.
With `OB(O)O` the outcome was “inactive”.
In the case of `C[n+]1ccn(CCO)c1`, the outcome is reported as “inactive”.
For `Cc1cc(C)cc(O)c1`, the outcome was “inactive”.
In the case of `CN1CCCC1=O`, the outcome is reported as “inactive”.
With `CC(C)c1ccc(C(C)C)cc1` the outcome was “inactive”.
In the case of `COc1cc(NC(=O)CC(C)=O)c(OC)cc1Cl`, the outcome is reported as “inactive”.
For `C=C(CC(=O)O)C(=O)O`, the outcome was “inactive”.
With `CCN(CC)CCNC(=O)c1ccc(N)cc1` the outcome was “inactive”.
In the case of `CC[N+](CC)(CC(=O)Nc1c(C)cccc1C)Cc1ccccc1`, the outcome is reported as “inactive”.
With `CCCCCCCC(=O)O` the outcome was “inactive”.
For `Cc1cccc(C)c1[N+](=O)[O-]`, the outcome was “inactive”.
With `CC(=O)OC[C@H]1O[C@@](COC(C)=O)(O[C@H]2O[C@H](COC(C)=O)[C@@H](OC(C)=O)[C@H](OC(C)=O)[C@H]2OC(C)=O)[C@@H](OC(C)=O)[C@@H]1OC(C)=O` the outcome was “inactive”.
For `CC1=CC(=O)CC(C)(C)C1`, the outcome was “inactive”.
With `CCCCCCC(=O)O` the outcome was “inactive”.
In the case of `CC(C)(CO)CO`, the outcome is reported as “inactive”.
In the case of `CCc1cccc(O)c1`, the outcome is reported as “inactive”.
For `CS(=O)(=O)c1ccc(Cl)cc1`, the outcome was “inactive”.
For `Brc1ccc(Oc2ccc(Br)cc2)cc1`, the outcome was “inactive”.
In the case of `Cc1ncc(CO)c(CO)c1O`, the outcome is reported as “inactive”.
With `Cc1ccc(C)c(S(=O)(=O)O)c1` the outcome was “inactive”.
In the case of `COC(=O)/C=C\C(=O)OC`, the “fluorescence, % of fluorescein” value is reported as -0.0752%.
In the case of `CCCOC(=O)NCCCN(C)C`, the outcome is reported as “inactive”.
For `C=C1C[C@]23C[C@@]1(O)CC[C@H]2[C@@]12C=C[C@H](O)[C@@](C)(C(=O)O1)[C@H]2[C@@H]3C(=O)O`, the outcome was “inactive”.
With `CCOC(=O)c1ccc(O)cc1` the outcome was “inactive”.

Source: PubChem BioAssay (Tox21)
% is scaled to controls: 0 for no effect and ±100 for the full control effect.
